Shown are actives, neighbours in structure and some others; about 2.1% of the full set was active somewhere.
ID4 SMM = binders of human ID4 protein, primary screen, biochemical, small molecule microarray, single point | DNA-binding protein inhibitor ID-4 (Homo sapiens), P47928 | actives 1.2% (n = 31,000) | Flag-ID4 binding, fluorescence F/B | AID 624137, 2012 | calls only; call rule not given here;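 also: a binder raises fluorescence above local background on the spot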
STK33 inh = STK33 kinase inhibitors, primary screen, biochemical, luminescence, ADP-Glo, MBP substrate; inhibition, % at 12.5 µM; actives 0.44% (n = 27,000); AID 2322, 2010; in the data active = inhibition above about 20%
Target sequence (Q9BYT3 whole entry, looked up): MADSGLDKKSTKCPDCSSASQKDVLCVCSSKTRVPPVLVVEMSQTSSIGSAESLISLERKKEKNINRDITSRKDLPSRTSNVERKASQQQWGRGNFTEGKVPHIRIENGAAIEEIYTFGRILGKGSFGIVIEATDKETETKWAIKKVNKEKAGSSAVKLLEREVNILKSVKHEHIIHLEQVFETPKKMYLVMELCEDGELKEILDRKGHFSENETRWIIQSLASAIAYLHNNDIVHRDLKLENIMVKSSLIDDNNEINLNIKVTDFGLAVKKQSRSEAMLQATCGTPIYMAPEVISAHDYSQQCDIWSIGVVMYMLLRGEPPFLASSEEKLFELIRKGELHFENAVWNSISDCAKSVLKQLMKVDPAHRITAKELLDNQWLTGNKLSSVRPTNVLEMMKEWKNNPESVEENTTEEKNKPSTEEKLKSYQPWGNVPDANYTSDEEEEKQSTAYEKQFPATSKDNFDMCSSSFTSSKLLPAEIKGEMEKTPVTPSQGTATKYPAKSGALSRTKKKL
mut p53 react = mutant p53 pathway re-activators, primary screen, cell-based, SW480, luciferase, single point, HTS | activation, % at 9.98 µM | actives 1.5% (n = 28,000) | SW480 PUMA-promoter luciferase, p53 mutant reactivation; in the data active = activation above about 52%
The depositor's hits bear a star; i = inactive; ? = inconclusive; . = no result shown; + = active, no number.

SMILES | ID4 SMM | STK33 inh | mut p53 react
CC(C)NC(=O)Nc1ccc2c(c1)CC(=O)N([C@@H](C)CO)C[C@H](C)[C@@H](CN(C)Cc1ccc(-c3ccccc3)cc1)O2 | i | -3.9 | 4.3
C[C@@H]1CN([C@@H](C)CO)C(=O)CCCn2cc(nn2)CO[C@@H]1CN(C)Cc1ccc2c(c1)OCO2 | i | -2.2 | 7.2
CS(=O)(=O)N(CC(=O)Nc1cc(Cl)ccc1Oc1ccccc1)c1ccc(F)c(Cl)c1 | i | 4.1 | -7.2
C[C@H](CO)N1C[C@H](C)[C@@H](CN(C)S(=O)(=O)c2ccc(Cl)cc2)Oc2ccc(NC(=O)NC3CCCCC3)cc2C1=O | + | . | -0.2
COC(=O)c1c(NC(=O)CSc2nnc3ccccn23)sc(C)c1C | + | -1.6 | 4.7
CCCNC(=O)N(C)C[C@@H]1Oc2ncc(-c3ccccc3)cc2C(=O)N([C@@H](C)CO)C[C@H]1C | . | . | 12.4
N#C/C(=C\c1ccc(O)c(O)c1)C(=O)c1ccc(O)c(O)c1 | i | 30.6* | 6.7
O=C(O)C[C@H]1C[C@H]2c3cc(NC(=O)Nc4ccccc4F)ccc3O[C@H]2[C@H](CO)O1 | i | . | .
COc1ccc(NC(=O)COc2cc(C)c(Br)cc2C)c([N+](=O)[O-])c1 | i | 0.5 | 2.6
O=C(COc1ccc(C(=O)Nc2ccccc2Cl)cc1)Nc1ccccc1C(F)(F)F | i | -7.9 | 10.8
COc1cc(/C=C/c2cc(O)cc(O[C@@H]3O[C@H](CO)[C@@H](O)[C@H](O)[C@H]3O)c2)ccc1O[C@@H]1O[C@H](CO)[C@@H](O)[C@H](O)[C@H]1O | . | 10.3 | 14.7
COc1ccc(OCC(=O)Nc2ccc(OC)cc2[N+](=O)[O-])cc1 | i | -1.3 | 98.0*
COc1c2c(cc3oc(=O)ccc13)OC(C)(C)C=C2 | i | 3.6 | .
O=C(c1ccco1)n1nc(-c2ccc(Cl)cc2)nc1NCc1ccco1 | i | 3.7 | 44.0
C[C@H]1CN([C@@H](C)CO)C(=O)c2cccc(NC(=O)C3CC3)c2O[C@H]1CN(C)Cc1ccc(Cl)c(Cl)c1 | . | . | 3.8
COc1ccc(NC(=O)COc2c(Cl)c(C)c(Cl)c(C)c2Cl)c([N+](=O)[O-])c1 | i | -7.3 | 16.9
Cc1cc(Cl)ccc1OC(C)C(=O)Nc1cccc(-c2nnc(-c3ccccc3)o2)c1 (stereo unspecified) | i | 0.7 | 84.7*
Cc1cc(C)c(S(=O)(=O)NCC(=O)Nc2ccc(I)cc2)c(C)c1 | i | -4.4 | 3.3
CCOc1ccc(N=C2NC(=O)C(CC(=O)Nc3ccc(OC)cc3)S2)cc1 (stereo unspecified) | i | -0.7 | -3.8
COc1ccc(-c2coc3cc(O)cc(O)c3c2=O)cc1 | . | 1.9 | .
Cc1cc2c(cc1S(N)(=O)=O)S(=O)(=O)CCC2 | i | 1.7 | 18.1
Cc1cc(C(=O)NCc2ccco2)no1 | i | 1.5 | -7.1
CC(=O)c1ccc(NC(=O)CNS(=O)(=O)c2cccc(Cl)c2)cc1 | i | -0.7 | 68.1*
CC(=O)Nc1ccc(NC(=O)CNS(=O)(=O)c2c(C)cc(C)cc2C)cc1 | + | -5.8 | 7.6
Cc1cc(C)c2nc(-c3ccncc3)cc(C(=O)NCCCn3ccnc3)c2c1 | i | -1.4 | 18.9
SMILES | ID4 SMM | STK33 inh | mut p53 react
CCCNC(=O)N(C)C[C@H]1Oc2ncc(-c3ccc(C(=O)N(C)C)cc3)cc2C(=O)N([C@H](C)CO)C[C@H]1C | + | . | 4.1
CC(=O)c1ccc(NC(=O)CSc2nc(-c3ccccc3)c(C#N)c(=O)[nH]2)cc1 | i | -1.3 | 59.0*
C[C@H](CO)N1C[C@H](C)[C@@H](CN(C)CC2CCCCC2)OCc2cn(nn2)CCCC1=O | + | 1.3 | .
CC(=O)Nc1nccc(-c2cc(-c3cccc(C(F)(F)F)c3)no2)n1 | i | . | 79.5*
N#CCCN(CCC#N)C(=O)C1c2ccccc2Oc2ccccc21 | i | -1.9 | 0.1
COc1cccc(NC(=O)N(C)C[C@@H]2Oc3ncc(/C=C/c4ccccc4)cc3C(=O)N([C@H](C)CO)C[C@@H]2C)c1 | + | . | 5.1
O=C1O[C@H](c2ccccc2)[C@H](c2ccccc2)N2[C@H]1[C@@H](C(=O)N1CCCCCCC1)[C@]1(C(=O)Nc3ccccc31)[C@H]2c1ccc(OCCO)cc1 | i | 17.0 | .
CCCC(=O)n1nc(-c2ccccc2)nc1NCc1ccco1 | i | 2.7 | 49.8
CC(Oc1ccc(Cl)cc1Cl)C(=O)Nc1cccc(-c2nc3ccccc3o2)c1 (stereo unspecified) | i | -3.1 | 9.0
O=C(NCc1ccccn1)C(=O)Nc1ccc(Cl)c(Cl)c1 | i | 0.3 | 57.9*
COc1cc(/C=C/c2cc(O)cc(O)c2)ccc1O[C@@H]1O[C@H](CO)[C@@H](O)[C@H](O)[C@H]1O | i | -0.7 | 65.7*
CNC[C@H]1Oc2ccc(NC(=O)c3ccncc3)cc2CC(=O)N([C@@H](C)CO)C[C@H]1C | i | 0.5 | 1.2
Cc1ccc(Cl)c(OCC(O)Cn2cnc3ccccc32)c1 (stereo unspecified) | i | -4.5 | ?
COc1ccc(NC(=O)COc2ccc(Br)cc2Cl)c([N+](=O)[O-])c1 | i | 0.4 | 26.3
C[C@@H]1CN([C@@H](C)CO)C(=O)CCCn2cc(nn2)CO[C@H]1CN(C)C(=O)c1ccc(N2CCN(C)CC2)cc1 | + | -3.7 | -0.4
O=C(C[C@@H]1CC[C@H](NC(=O)Nc2ccc(C(F)(F)F)cc2)[C@H](CO)O1)NCCN1CCCC1 | i | . | .
Cc1noc(C)c1S(=O)(=O)N(C)C[C@H]1Oc2ccc(NC(=O)CCCN(C)C)cc2C(=O)N([C@H](C)CO)C[C@@H]1C | + | . | 5.3
COc1ccc(OCC(=O)Nc2ccc3nn(-c4ccc(Cl)cc4)nc3c2)cc1 | i | 0.3 | 38.9
OC(COc1ccccc1Cl)Cn1nnc2ccccc21 (stereo unspecified) | i | -2.6 | 65.8*
CNC[C@@H]1Oc2ccc(NS(=O)(=O)c3ccccc3)cc2C(=O)N([C@@H](C)CO)C[C@H]1C | + | -0.8 | 2.6
COc1ccc(OC)c(-n2c(=S)[nH]c3cc(C(=O)NCc4ccc(F)cc4)ccc3c2=O)c1 | . | -0.7 | .
COCCOC(=O)N1C(=O)[C@@]2(c3cc(C#Cc4ccc(OC)cc4)ccc31)[C@H](c1ccccc1OCCO)N1[C@H](c3ccccc3)[C@H](c3ccccc3)OC(=O)[C@H]1[C@@H]2C(=O)N1CCc2cc(OC)c(OC)cc2C1 | . | 10.1 | .
O=C(/C=C/c1ccccc1)CC(O)CCc1ccccc1 (stereo unspecified) | i | -5.1 | 11.3
Cc1cccc(NC(=O)c2cc(NC(=O)C3CCCCC3C(=O)O)ccc2N2CCCCC2)c1 (stereo unspecified) | i | -9.6 | -15.7
CNC(=O)c1cc2c(cn1)[nH]c1ccccc12 | i | 2.5 | .
C[C@@H]1CN([C@@H](C)CO)C(=O)Cc2cc(NC(=O)NC3CCCCC3)ccc2O[C@@H]1CN(C)Cc1ccc(-c2ccccc2)cc1 | . | -1.3 | .
CCOc1ccccc1Nc1nc(Nc2ccccc2OCC)nc(Sc2nnc(C)s2)n1 | i | 0.1 | -16.5
CC(C)CC#Cc1ccc2c(c1)O[C@@H](CN(C)Cc1ccc3c(c1)OCO3)[C@@H](C)CN([C@H](C)CO)S2(=O)=O | i | . | .
Cc1nc2ccccc2n1CC(O)COc1ccccc1Cl (stereo unspecified) | i | -2.7 | -5.8
COc1ccc(COCC23N=C4SCC(=O)N4[C@H](c4ccccc4O2)[C@H]3COC(=O)c2ccccc2)cc1 | i | . | .

Screening data deposited in PubChem by Broad Institute.
